# Source: PubChem BioAssay (The Scripps Research Institute Molecular Screening Center)
# Only some compounds are listed: those with a hit (about 3.4% of all), similar ones and a draw of the others.
# PLC-beta3 inh: human PLC-beta3 inhibitors, primary screen, biochemical, fluorescence | 1-phosphatidylinositol 4,5-bisphosphate phosphodiesterase beta-3 (Homo sapiens), Q01970 | Purified PLC-beta3, fluorogenic substrate | actives 0.18% (n = 370,000) | inhibition, % at 12.2 µM; in the data active means inhibition above about 11%;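 further: 0% = median of compound wells on plate and 100% = full blocker control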
# ADAM10 inh: human ADAM10 inhibitors, primary screen, biochemical, QFRET, HTS | Disintegrin and metalloproteinase domain-containing protein 10 (Homo sapiens), O14672 | recombinant ADAM10, EDANS/DABCYL FRET peptide cleavage, 3 h | inhibition, % at 7 µM | actives 0.62% (n = 370,000);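 active means inhibition above a per-campaign cutoff equal to the mean of compounds falling between control-based bounds plus 3 SD, cut at about 20% in these data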;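 further: 0% = DMSO wells while the 100% control is not disclosed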
# ADAM17 inh: ADAM17 inhibitors, primary screen, biochemical, QFRET; Disintegrin and metalloproteinase domain-containing protein 17 (Homo sapiens), P78536; recombinant ADAM17, EDANS/DABCYL FRET peptide cleavage; inhibition, % at 6.95 µM; actives 0.83% (n = 370,000); AID 720648, 2013;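 active means inhibition above the mean of compounds lying between control limits plus 3 SD, set per campaign, cut at about 8.5% in these data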;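 further: 0% = DMSO-only wells as the low control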
# Target sequence (P78536 215-824 limits assumed): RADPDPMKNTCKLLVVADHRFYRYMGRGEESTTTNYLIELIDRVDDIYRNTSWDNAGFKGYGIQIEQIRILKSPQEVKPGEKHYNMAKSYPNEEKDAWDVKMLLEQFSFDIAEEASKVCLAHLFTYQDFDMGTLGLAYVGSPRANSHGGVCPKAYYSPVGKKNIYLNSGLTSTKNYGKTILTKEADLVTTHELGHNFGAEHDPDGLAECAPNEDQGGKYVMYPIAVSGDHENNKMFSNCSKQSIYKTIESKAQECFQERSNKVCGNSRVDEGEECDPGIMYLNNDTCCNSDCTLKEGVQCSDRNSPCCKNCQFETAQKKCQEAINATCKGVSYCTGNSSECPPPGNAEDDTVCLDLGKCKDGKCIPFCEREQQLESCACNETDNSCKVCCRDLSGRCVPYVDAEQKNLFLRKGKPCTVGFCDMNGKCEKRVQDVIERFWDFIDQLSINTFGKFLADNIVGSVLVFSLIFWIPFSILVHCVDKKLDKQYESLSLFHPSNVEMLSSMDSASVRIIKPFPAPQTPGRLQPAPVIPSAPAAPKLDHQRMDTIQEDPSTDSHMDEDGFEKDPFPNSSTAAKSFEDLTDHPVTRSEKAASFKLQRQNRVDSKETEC
# sPLA2-III inh: human group III sPLA2 inhibitors, primary screen, biochemical, QFRET, BODIPY PC-A2 liposome substrate. actives 0.56% (n = 370,000). Group 3 secretory phospholipase A2 (Homo sapiens), Q9NZ20. QFRET BODIPY PC-A2 liposome hydrolysis, fluorescence. inhibition, % at 12.2 µM. AID 743126, 2013;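 active means inhibition above mean plus 3 SD of compounds lying within the high and low control bounds, cut at about 19% in these data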;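 further: 0% = median of test compound wells and 100% = no enzyme DMSO wells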
# proKLK7 act: proKLK7 zymogen activators, primary screen, biochemical, fluorescence intensity; actives 0.9% (n = 370,000); AID 652039, 2013; activation, % at 7 µM; purified proKLK7, EDANS-DABCYL substrate fluorescence; 100% is mature enzyme control, 0% vehicle;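 active means activation above the mean of all tested compounds plus 3 SD, computed per campaign excluding outliers beyond control limits, cut at about 13% in these data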
# PLCg1 inh: PLC-gamma1 enzyme inhibitors, primary screen, biochemical, fluorescence, purified enzyme | actives 0.84% (n = 370,000) | fluorogenic substrate | AID 720700, 2013 | 1-phosphatidylinositol 4,5-bisphosphate phosphodiesterase gamma-1 (Homo sapiens), P19174 | inhibition, % at 12.2 µM; in the data active means inhibition above about 9.5%
# ADAM10 confirm: human ADAM10 inhibitors, confirmation, biochemical, QFRET, triplicate. shares compounds with ADAM10 inh. ADAM10 QFRET peptide cleavage, EDANS fluorescence. inhibition, % at 6.95 µM. actives 1% (n = 2,100). AID 743208, 2013;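 active means inhibition above about 20% chosen separately for each screening run, limit read from the data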;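 further: 0% = DMSO wells and 100% = marimastat wells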
# ADAM17 ctr: ADAM17 inhibitors, counter-screen for ADAM10 exosite inhibitor project, biochemical, QFRET, high throughput; shares compounds with ADAM10 inh; actives 0.5% (n = 2,100); inhibition, % at 6.95 µM; ADAM17 QFRET peptide cleavage, EDANS fluorescence;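 active means mean triplicate inhibition above the solvent-only control wells' mean plus 3 SD, cut at about 12% in these data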;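 further: 0% = DMSO wells and 100% = marimastat wells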
# * marks the source's active call; other numbers are inactive results; · = no result given.
SMILES,PLC-beta3 inh,ADAM10 inh,ADAM17 inh,sPLA2-III inh,proKLK7 act,PLCg1 inh,ADAM10 confirm,ADAM17 ctr
CCN(c1ccccc1)S(=O)(=O)c1ccc(OC)c(NC(=O)C2=NN(c3ccccc3)C(=O)CC2)c1,-6,0,-2,-6,-7,-8,·,·
COCCCNC(=O)C[C@H]1C[C@@]2(C(=O)OC)C(=C[C@H](COCc3ccccc3)O[C@@H]2C)N(Cc2cccc3ccccc23)C1=O,-2,4,5,-17,-2,7,·,·
CC(=O)c1ccc(S(=O)(=O)N(C)CC(=O)NCC2CCCCC2)cc1,-3,7,-2,0,0,4,·,·
COc1ccc(Br)cc1CNC(=O)Cn1nc(C)n2cccc2c1=O,1,-2,-3,7,1,2,·,·
CN(C)c1ccc(Cc2ccc(N(C)C)cc2)cc1,0,-1,-1,17,0,-1,·,·
COc1ccc(/C=N/NC(=O)Cc2csc(Nc3cccc(C(F)(F)F)c3)n2)c(OC)c1,-6,25*,6,-24,0,-4,9,3
CCOC(=O)c1ccc(NC(=O)c2ccc(NS(C)(=O)=O)cc2)cc1,-5,21*,3,-12,0,-2,0,0
CC1(C)Oc2ccc3ccc(=O)oc3c2/C(=C/NNC(N)=O)C1=O,-72,-45,-26,2,10,-61,·,·
CC(C(O)C12CC3CC(CC(C3)C1)C2)N1CCCCC1 (stereo unspecified),0,0,-5,8,0,0,·,·
CC(C)c1ccc(C(=O)NCCCNC(=O)c2cnccn2)cc1,4,51*,-1,6,-1,1,0,0
O=C1OCCN1C(=O)[C@H]1[C@H](c2ccc([N+](=O)[O-])cc2)C(c2cccc(Cl)c2)=NN1c1ccccc1,-9,42*,17*,-16,-1,2,13,5
COc1ccc(N2CCN(C(=S)Nc3ccc(C)cc3C)CC2)cc1,6,21*,5,5,0,5,0,0
CC(=O)c1ccc(NC(=O)COC(=O)C2CCN(S(=O)(=O)c3cccs3)CC2)cc1,3,85*,-1,-4,1,4,0,0
O=C(Nc1ccc(Cl)c(Cl)c1)c1ccc(Cn2cc(Cl)cn2)cc1,-5,29*,8,-3,-1,-1,8,2
CCOC(=O)C1C(=O)C=C(C)C(C(=O)OCC)C1c1cccc([N+](=O)[O-])c1 (stereo unspecified),-4,20*,1,-18,0,4,2,0
CC1(C)CC(=O)C=C(c2ccccc2-c2cccc(C(N)=O)c2)C1=O,-12,-37,-13,10,0,-10,·,·
C(=N\Nc1ncnc2sc3c(c12)CCC3)/c1ccncc1,-19,-3,-1,5,0,-17,·,·
CCCCc1c(-c2ccccc2OC)ncn1Cc1cccc(F)c1,-2,4,-1,-10,1,2,·,·
O=C1OCCN1C(=O)[C@H]1[C@H](c2ccc([N+](=O)[O-])cc2)C(c2ccccc2)=NN1c1ccccc1,-10,24*,8,-18,0,-4,7,3
O=C(NNC(=S)Nc1ccc(Cl)cc1Cl)c1ccncc1,-17,21*,7,1,0,-11,3,0
O=C(CCn1c(=O)oc2ccccc21)N1CCN(C(c2ccccc2)c2ccccc2)CC1,5,27*,4,-17,1,9,3,2
O=C(NC1CCCCC1)[C@H](CSCc1ccccc1)N1Cc2ccccc2C1=O,8,22*,7,-1,0,4,1,0
CCCCn1c(=O)n(CC(=O)Nc2c(CC)cccc2CC)c(=O)c2c1nc(CO)n2CCC,4,-3,-2,-1,0,2,·,·
N=c1c2c(ccn1CCCc1ccccc1)Oc1ccc3ccccc3c1C2c1ccccc1 (stereo unspecified),-2,15,6,-4,·,3,·,·
Cc1ccc(NC(=O)C2=CC(c3ccc(C)cc3)=NS(=O)(=O)N2C)cc1,4,9,0,-2,0,4,·,·
SMILES,PLC-beta3 inh,ADAM10 inh,ADAM17 inh,sPLA2-III inh,proKLK7 act,PLCg1 inh,ADAM10 confirm,ADAM17 ctr
C[C@@H]1CN([C@@H](C)CO)C(=O)c2cccc(NC(=O)Nc3ccc(F)cc3)c2O[C@@H]1CN(C)Cc1ccc(Oc2ccccc2)cc1,0,21*,4,-31,1,2,7,2
COc1ccc(NC(=O)CN(C)C(=O)c2cn(-c3ccccc3)nc2-c2ccc(OC)cc2)cc1,2,26*,7,-32,1,7,0,1
CC(C)Cn1c(N)c(C(=O)COC(=O)C2Cc3ccccc3CN2S(C)(=O)=O)c(=O)n(C)c1=O (stereo unspecified),-5,-14,-1,-3,0,1,·,·
CCCCNC(=S)N/N=C/c1cc(C)ccc1C,1,20*,6,6,0,0,1,1
CCC(C(=O)O/N=C(\N)c1ccccc1)c1ccccc1 (stereo unspecified),-3,-2,-1,7,0,-52,·,·
Cc1cc(-c2n[nH]c(=S)n2N=Cc2ccc(O)cc2)n[nH]1,6,5,1,7,0,6,·,·
OC(c1ccc(F)cc1)c1nc(-c2ccc(F)c(Cl)c2)cs1 (stereo unspecified),0,20*,8,-9,-1,-1,7,2
